In PubChem BioAssay (NCATS):
Records with an inconclusive call do not appear. Calls of active or inactive are those of the source. Unless noted, calls come from the whole dose curve; as a rule, active = well fitted curve in the direction sought with a large enough effect; inconclusive = small, poorly fitted or top-dose-only effect, or another doubt; inactive = no such curve, though single readings can be large; an effect the other way counts as inactive or inconclusive.

Tests used:
[1] = target: Lysosomal acid glucosylceramidase (Homo sapiens) (UniProt P04062); experiment: Glucocerebrosidase-p2 (AID 348; in the data active = potency below about 10 µM; note: potency is the fitted concentration of half-maximal effect); conditions: purified GBA, blue fluorogenic substrate, 40 min
Chain of Lysosomal acid glucosylceramidase (Homo sapiens) (P04062 whole entry, looked up): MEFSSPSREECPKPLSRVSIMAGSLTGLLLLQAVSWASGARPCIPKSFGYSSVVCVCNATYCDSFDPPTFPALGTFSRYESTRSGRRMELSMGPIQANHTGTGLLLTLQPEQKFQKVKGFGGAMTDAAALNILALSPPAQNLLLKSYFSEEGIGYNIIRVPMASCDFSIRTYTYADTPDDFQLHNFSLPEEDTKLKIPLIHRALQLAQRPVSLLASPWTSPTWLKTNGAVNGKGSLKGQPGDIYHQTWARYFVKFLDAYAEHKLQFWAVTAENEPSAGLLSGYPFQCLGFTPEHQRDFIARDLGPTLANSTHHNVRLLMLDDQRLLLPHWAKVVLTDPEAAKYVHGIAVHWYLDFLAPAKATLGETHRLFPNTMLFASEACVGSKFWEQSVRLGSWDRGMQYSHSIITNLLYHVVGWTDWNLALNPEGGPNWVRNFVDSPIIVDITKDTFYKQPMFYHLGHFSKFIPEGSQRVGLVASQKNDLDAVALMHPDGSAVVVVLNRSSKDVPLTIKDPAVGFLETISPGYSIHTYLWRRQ
Outline: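 Compounds titrated from 0.6 nM upwards against 0.2 nM enzyme in pH 5.9 citric acid/KH2PO4, taurocholate, tween-20; blue fluorogenic substrate 80 uM, 40 min room temperature, stopped and read Ex 365/Em 440 for AC50.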

[2] = AP1 Signaling Pathway (AID 357; active = well fitted curve in either direction with a large enough effect, not every such curve was filed as active;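 note: ME-180 reporter cells stimulated with EGF at its EC50 level; % is set by controls: 0 for no effect and ±100 for the full control effect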); conditions: ME-180 AP-1-bla reporter, EGF-induced, beta-lactamase ratio, 5 h; at 7.69 µM (top of the series) unless noted
Outline: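 AP-1-bla ME-180 cells, Opti-MEM + 0.5% dialyzed FBS, plated overnight 37 °C. Cpd titration + EC50 EGF, 5 h 37 °C. CCF4 2.5 h RT; ex 405, em 460/530 ratio → %activity, AC50.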

[3] = target: Cytochrome P450 1A2 (Homo sapiens) (UniProt P05177); experiment: p450-cyp1a2 (AID 410; calls by dose curve; note: potency is the fitted concentration of half-maximal effect); conditions: recombinant CYP1A2, luciferin-ME demethylation, luminescence; series mostly up to 57 µM
Chain of Cytochrome P450 1A2 (Homo sapiens) (P05177 whole entry, looked up): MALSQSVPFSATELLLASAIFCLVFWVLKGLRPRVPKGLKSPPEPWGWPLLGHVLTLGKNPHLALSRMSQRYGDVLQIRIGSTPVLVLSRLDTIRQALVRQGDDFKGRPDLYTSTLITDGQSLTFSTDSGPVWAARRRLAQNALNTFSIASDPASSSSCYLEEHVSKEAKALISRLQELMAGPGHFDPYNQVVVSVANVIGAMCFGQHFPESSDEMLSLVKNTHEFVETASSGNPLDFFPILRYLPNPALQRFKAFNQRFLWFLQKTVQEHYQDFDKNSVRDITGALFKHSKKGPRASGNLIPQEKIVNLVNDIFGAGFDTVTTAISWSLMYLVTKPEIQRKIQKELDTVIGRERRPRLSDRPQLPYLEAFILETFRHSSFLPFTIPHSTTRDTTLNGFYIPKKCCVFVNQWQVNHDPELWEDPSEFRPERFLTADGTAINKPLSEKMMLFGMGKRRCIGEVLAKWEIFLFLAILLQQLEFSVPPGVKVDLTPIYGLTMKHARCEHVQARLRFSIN
Outline: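 20nM CYP1A2 with 100uM Luciferin-ME (at Km) in 100mM KPO4; compound preincubated 10 min, NADPH regeneration added, 60 min at room temperature. Luciferin quantified by luminescence after detection reagent; normalized to 57 uM furafylline.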

[4] = Stat Signaling Pathway (AID 446; active = well fitted curve in either direction with a large enough effect, not every such curve was filed as active;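 note: ME-180 cervical cancer cells given 40 pM IL-6 alongside compound; SIE-controlled beta-lactamase reporter measured as 460/530 nm FRET emission ratio; % is set by controls: 0 for no effect and ±100 for the full control effect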); conditions: ME-180 SIE beta-lactamase reporter, IL-6 stimulated, 5 h; at 7.69 µM (top of the series) unless noted
Outline: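 Screening format detects activators and inhibitors alike: ME-180 SIE-bla cells stimulated at 40 pM IL-6 for 5 hrs with compound, then dual-emission beta-lactamase read at 405 nm excitation.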

[5] = target: Glucocorticoid receptor (Homo sapiens) (UniProt P04150); experiment: GR-GFP Redistribution (AID 450;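 active = compounds whose dose series gives a full or clear partial fitted curve of increased nuclear translocation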; note: potency is the fitted concentration of half-maximal effect); conditions: U2OS GR-GFP nuclear translocation, laser cytometry, 2 h
Chain of Glucocorticoid receptor (Homo sapiens) (P04150 whole entry, looked up, the tested form may be a part): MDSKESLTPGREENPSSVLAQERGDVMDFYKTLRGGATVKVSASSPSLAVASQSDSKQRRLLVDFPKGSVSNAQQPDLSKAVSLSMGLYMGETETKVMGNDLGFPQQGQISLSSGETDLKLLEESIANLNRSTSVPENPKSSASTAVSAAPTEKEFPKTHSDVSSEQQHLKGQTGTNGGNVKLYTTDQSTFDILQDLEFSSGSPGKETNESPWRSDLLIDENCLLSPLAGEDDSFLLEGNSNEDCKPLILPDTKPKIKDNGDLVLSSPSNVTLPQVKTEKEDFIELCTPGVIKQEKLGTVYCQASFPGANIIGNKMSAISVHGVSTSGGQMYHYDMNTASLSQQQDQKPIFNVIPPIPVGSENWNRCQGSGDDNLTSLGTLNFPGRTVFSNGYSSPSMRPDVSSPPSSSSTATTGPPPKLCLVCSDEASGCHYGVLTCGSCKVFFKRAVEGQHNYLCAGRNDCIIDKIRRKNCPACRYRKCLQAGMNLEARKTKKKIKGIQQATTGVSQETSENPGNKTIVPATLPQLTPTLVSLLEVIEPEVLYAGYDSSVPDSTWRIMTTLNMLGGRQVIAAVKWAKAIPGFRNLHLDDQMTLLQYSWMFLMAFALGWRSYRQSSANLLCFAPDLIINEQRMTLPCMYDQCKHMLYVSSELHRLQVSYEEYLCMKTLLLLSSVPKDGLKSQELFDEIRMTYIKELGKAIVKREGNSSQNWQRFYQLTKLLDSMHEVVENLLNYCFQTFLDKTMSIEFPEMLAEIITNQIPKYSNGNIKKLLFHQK

[6] = target: Glucocorticoid receptor (Homo sapiens) (UniProt P04150); experiment: GR-EFC Redistribution (AID 451; calls by dose curve; note: potency is the fitted concentration of half-maximal effect); conditions: CHO-K1 GR-EFC translocation, beta-gal luminescence, 2 h
Outline: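 Translocation of GR-ED fusion to nuclear EA restores b-gal, read by luminescence after 1 h room-temperature detection. Engineered CHO-K1 biosensor cells, 1,000/well, exposed 2 h at 37 C to titrations up to 46 uM final.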

[7] = target: Mitogen-activated protein kinase 10 (Mus musculus) (UniProt Q61831); experiment: JNK3 AlphaScreen Assay (AID 530; active = well fitted curve in either direction with a large enough effect, not every such curve was filed as active;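 note: kinase came from lysate of stimulated human HepG2 cells; signal reports phosphorylation of biotinylated GST-cJun 1-79 at Ser73 with 10 µM ATP; % is set by controls: 0 for no effect and ±100 for the full control effect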); conditions: JNK3 lysate, c-Jun phosphorylation; series mostly up to 57.1 µM
Outline: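 Compound titrations were preincubated 15 minutes at room temperature with substrate, antibody and pre-activated JNK3-containing HepG2 lysate. Reactions were started with 10 uM ATP and stopped with EDTA-containing bead buffer for AlphaScreen detection.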

[8] = target: 3',5'-cyclic-AMP phosphodiesterase 4B (Homo sapiens) (UniProt Q07343); experiment: qHTS Assay for Inhibitors of PDE-IV (AID 607; active = well fitted activation curve with a large enough effect in the main read-out, with a control signal flat, not every such curve was filed as active; note: % of control where 0% means no effect); conditions: HEK293 ACTOne CNG channel cells, membrane potential fluorescence; series mostly up to 22.9 µM
Chain of 3',5'-cyclic-AMP phosphodiesterase 4B (Homo sapiens) (Q07343 whole entry, looked up): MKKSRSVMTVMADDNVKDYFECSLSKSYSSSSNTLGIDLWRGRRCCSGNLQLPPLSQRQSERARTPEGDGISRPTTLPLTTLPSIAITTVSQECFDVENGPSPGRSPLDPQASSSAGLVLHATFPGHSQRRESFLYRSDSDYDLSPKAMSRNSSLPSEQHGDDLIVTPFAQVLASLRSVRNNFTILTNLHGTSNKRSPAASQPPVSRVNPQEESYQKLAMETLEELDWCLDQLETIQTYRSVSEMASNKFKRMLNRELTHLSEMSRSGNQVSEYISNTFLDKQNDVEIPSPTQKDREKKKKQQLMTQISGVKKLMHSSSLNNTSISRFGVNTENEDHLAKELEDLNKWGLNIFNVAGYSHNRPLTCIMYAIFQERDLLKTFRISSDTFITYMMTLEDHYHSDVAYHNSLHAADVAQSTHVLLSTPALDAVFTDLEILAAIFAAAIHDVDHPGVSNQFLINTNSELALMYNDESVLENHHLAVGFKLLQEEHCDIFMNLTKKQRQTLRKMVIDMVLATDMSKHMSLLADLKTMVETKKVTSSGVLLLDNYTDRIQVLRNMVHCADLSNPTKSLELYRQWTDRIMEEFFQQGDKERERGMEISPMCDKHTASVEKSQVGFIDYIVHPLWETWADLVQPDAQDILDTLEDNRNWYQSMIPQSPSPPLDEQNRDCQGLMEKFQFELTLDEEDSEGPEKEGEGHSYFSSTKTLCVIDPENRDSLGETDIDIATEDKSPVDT
Outline: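 The readout is membrane depolarisation from a cAMP-sensing CNG channel, detected with a potential dye at ex 535/em 590. Cells were HEK293-derived (endogenous PDE-IV) at 1000 cells/well, titrated up to 22.9 uM final.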

[9] = target: Cytochrome P450 3A4 (Homo sapiens) (UniProt P08684); experiment: qHTS Assay for Inhibitors and Substrates of Cytochrome P450 3A4 (AID 884); conditions: recombinant CYP3A4, Luciferin-PPXE luminescence; series mostly up to 57.1 µM; note: nearly all actives have a fitted effect of over 50% in size; note: potency is the fitted concentration of half-maximal effect
Chain of Cytochrome P450 3A4 (Homo sapiens) (P08684 whole entry, looked up): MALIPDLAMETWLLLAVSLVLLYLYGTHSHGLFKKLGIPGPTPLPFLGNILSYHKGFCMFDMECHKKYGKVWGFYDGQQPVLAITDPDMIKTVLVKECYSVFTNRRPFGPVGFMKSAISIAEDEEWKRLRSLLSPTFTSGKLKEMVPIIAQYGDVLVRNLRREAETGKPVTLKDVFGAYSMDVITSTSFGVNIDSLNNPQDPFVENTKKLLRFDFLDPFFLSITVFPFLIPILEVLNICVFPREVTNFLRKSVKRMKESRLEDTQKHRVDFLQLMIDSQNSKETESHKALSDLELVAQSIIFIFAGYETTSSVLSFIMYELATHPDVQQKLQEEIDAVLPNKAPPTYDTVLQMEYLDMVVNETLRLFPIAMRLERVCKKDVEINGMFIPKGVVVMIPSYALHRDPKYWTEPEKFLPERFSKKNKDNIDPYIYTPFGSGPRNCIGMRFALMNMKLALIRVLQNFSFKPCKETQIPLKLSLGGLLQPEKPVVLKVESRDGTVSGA
Outline: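 20 nM human CYP3A4 with 25 uM Luciferin-PPXE (at KM) in 200 mM KPO4, preincubated 10 min with compound; NADPH regeneration started a 60 min RT reaction. Luciferin detected by luminescence, normalized to 57 uM ketoconazole as full inhibition.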

[10] = target: Cytochrome P450 3A4 (Homo sapiens) (UniProt P08684); experiment: qHTS Assay for Activators of Cytochrome P450 3A4 (AID 885); conditions: recombinant CYP3A4, Luciferin-PPXE luminescence, 60 min; series mostly up to 57.1 µM; note: nearly all actives have a fitted effect of over 65% in size; note: potency is the fitted concentration of half-maximal effect
Outline: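 Steps: enzyme/substrate mix dispensed; compound added, 10 min RT; NADPH regeneration solution added, 60 min RT; luciferin detection buffer stops reaction; 20 min later luminescence measured.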

[11] = target: Cytochrome P450 2D6 (Homo sapiens) (UniProt P10635); experiment: qHTS Assay for Inhibitors and Substrates of Cytochrome P450 2D6 (AID 891); conditions: recombinant CYP2D6, luciferin-ME EGE luminescence; series mostly up to 57.1 µM; note: potency is the fitted concentration of half-maximal effect; nearly all actives have a fitted effect of over 60% in size
Outline: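 Human CYP2D6 (5 nM) with 30 uM Luciferin-ME EGE (at Km) in 100 mM KPO4, compound preincubated 10 min, then NADPH regeneration system for 60 min at room temperature. Luciferin read by luminescence; normalized to 1.43 uM quinidine.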

[12] = target: Cytochrome P450 2C19 (Homo sapiens) (UniProt P33261); experiment: qHTS Assay for Inhibitors and Substrates of Cytochrome P450 2C19 (AID 899); conditions: recombinant CYP2C19, luciferin-H EGE luminescence; series mostly up to 57.1 µM; note: potency is the fitted concentration of half-maximal effect; nearly all actives have a fitted effect of over 60% in size
Chain of Cytochrome P450 2C19 (Homo sapiens) (P33261 whole entry, looked up): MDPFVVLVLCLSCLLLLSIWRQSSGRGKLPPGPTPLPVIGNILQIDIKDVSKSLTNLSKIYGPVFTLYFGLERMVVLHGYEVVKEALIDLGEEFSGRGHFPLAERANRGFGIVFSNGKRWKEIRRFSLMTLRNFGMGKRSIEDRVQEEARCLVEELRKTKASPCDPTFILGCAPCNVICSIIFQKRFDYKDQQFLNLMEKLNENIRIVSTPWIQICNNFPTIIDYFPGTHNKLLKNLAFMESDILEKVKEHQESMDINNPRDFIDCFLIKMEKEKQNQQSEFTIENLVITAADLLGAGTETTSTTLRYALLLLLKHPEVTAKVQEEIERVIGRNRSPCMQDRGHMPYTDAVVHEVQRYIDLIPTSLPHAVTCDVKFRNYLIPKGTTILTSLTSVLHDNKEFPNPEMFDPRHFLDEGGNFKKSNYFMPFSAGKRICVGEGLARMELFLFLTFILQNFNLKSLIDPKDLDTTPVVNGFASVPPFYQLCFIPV
Outline: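 5nM enzyme + 10uM Luciferin-H EGE (=KM), 50mM KPO4; cpd pin-transferred, 10 min 37C; NADPH regen, 60 min 37C; stopped w/ luciferin detection reagent, 20 min; luminescence. Normalized to 57uM ketoconazole (AC100).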

[13] = target: Dual specificity protein kinase CLK4 (Homo sapiens) (UniProt Q9HAZ1); experiment: qHTS Assay for Inhibitors of CDC-like Kinase 4 (Kinase-Glo Assay) (AID 1770); conditions: recombinant Clk4, Kinase-Glo ATP depletion luminescence; series mostly up to 66.7 µM; note: nearly all actives have a fitted effect of over 65% in size; note: potency is the fitted concentration of half-maximal effect
Chain of Dual specificity protein kinase CLK4 (Homo sapiens) (Q9HAZ1 whole entry, looked up): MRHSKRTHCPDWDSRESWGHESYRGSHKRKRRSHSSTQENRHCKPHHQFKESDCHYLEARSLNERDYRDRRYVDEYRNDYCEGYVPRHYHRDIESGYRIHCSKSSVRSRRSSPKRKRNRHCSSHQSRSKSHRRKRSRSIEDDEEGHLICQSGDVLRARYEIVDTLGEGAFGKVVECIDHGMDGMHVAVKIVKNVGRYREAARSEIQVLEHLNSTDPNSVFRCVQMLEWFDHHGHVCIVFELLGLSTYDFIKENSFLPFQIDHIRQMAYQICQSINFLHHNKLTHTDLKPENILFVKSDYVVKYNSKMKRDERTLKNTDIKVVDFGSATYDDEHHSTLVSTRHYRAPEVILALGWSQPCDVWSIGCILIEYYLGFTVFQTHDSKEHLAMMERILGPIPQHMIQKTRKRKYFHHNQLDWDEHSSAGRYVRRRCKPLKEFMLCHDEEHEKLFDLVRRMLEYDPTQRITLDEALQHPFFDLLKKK
Outline: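 Substrate mix (RS peptide 100 uM, ATP 1 uM) dispensed, compound pinned in, then Clk4 added to 25 nM final. Incubated 4.5 h at RT; Kinase-Glo reagent added, luminescence read after 5 min.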

[14] = target: Dual specificity protein kinase CLK4 (Homo sapiens) (UniProt Q9HAZ1); experiment: qHTS Assay for Inhibitors of CDC-like Kinase 4 (ADP-Glo Assay) (AID 1771); conditions: recombinant CLK4, ADP-Glo luminescence; series mostly up to 80 µM; note: nearly all actives have a fitted effect of over 70% in size; note: potency is the fitted concentration of half-maximal effect
Outline: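 25 nM Clk4 with 100 uM RS repeat peptide and 1 uM ATP (final) in buffer with 2 mM MgCl2, 0.5 mM EGTA, 2.5 mM DTT, 0.01% Triton X-100; 1 h at room temperature; ADP-Glo luminescence for ADP formed.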

[15] = target: Dual specificity protein kinase CLK4 (Homo sapiens) (UniProt Q9HAZ1); experiment: qHTS Assay for Inhibitors of CDC-like Kinase 4 (ADP-FP Assay) (AID 1795); conditions: Transcreener ADP fluorescence polarization; series mostly up to 50 µM; note: nearly all actives have a fitted effect of over 60% in size; note: potency is the fitted concentration of half-maximal effect
Outline: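 Clk4 6.25 nM; RS peptide 100 uM; ATP 1 uM; 25 mM Tris pH 7.5, 10 mM MgCl2; 1 h reaction. ADP detected via antibody/orange tracer FP displacement; TG003 positive control.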

[16] = target: Ubiquitin carboxyl-terminal hydrolase 1 (Homo sapiens) (UniProt O94782); experiment: Inhibitors of USP1/UAF1: Pilot qHTS (AID 504865); conditions: purified USP1/UAF1, Ub-rhodamine cleavage fluorescence; series mostly up to 54.9 µM;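 note: rhodamine fluorescence freed from ubiquitin-rhodamine substrate followed over time; top concentration of the series differs between compounds; % is set by controls: 0 for no effect and ±100 for the full control effect; nearly all actives have a fitted effect of over 35% in size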
Chain of Ubiquitin carboxyl-terminal hydrolase 1 (Homo sapiens) (O94782 whole entry, looked up): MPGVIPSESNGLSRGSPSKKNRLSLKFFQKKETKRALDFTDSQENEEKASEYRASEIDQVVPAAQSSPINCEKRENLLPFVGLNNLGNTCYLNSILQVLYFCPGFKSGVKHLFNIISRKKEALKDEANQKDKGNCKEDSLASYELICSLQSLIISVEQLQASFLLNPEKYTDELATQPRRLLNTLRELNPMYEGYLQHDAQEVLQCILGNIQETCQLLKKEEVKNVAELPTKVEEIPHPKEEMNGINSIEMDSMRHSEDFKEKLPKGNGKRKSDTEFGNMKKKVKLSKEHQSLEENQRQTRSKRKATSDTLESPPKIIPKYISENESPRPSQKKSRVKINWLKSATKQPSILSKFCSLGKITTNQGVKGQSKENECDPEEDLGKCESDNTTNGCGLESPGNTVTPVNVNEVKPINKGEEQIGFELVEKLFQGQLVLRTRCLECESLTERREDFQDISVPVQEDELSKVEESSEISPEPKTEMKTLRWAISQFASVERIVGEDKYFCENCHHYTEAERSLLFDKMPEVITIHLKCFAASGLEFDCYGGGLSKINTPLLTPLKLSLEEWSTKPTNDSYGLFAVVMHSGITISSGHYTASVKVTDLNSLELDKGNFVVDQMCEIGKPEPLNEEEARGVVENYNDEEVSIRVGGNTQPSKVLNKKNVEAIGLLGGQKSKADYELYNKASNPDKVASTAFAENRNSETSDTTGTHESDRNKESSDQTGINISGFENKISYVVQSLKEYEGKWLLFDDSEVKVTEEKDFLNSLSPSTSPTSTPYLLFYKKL
Outline: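 In 50mM HEPES pH 7.8 containing 0.5mM EDTA, 1mM TCEP, 0.1 mg/ml BSA and 0.01% Tween-20, 1nM USP1/UAF1 is exposed to compound for 15 min, then Ub-Rho (150nM final) is added and fluorescence is read over time.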

[17] = Primary qHTS for small molecule stabilizers of the endoplasmic reticulum resident proteome: Secreted ER Calcium Modulated Protein (SERCaMP) assay (AID 1508630); conditions: SH-SY5Y GLuc-SERCaMP (Gaussia luciferase released on ER calcium loss) secretion, thapsigargin, luminescence; series mostly up to 38.4 µM; note: % is set by controls: 0 for no effect and ±100 for the full control effect
Outline: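 GLuc-SERCaMP-expressing SH-SY5Y cells, pretreated 16 h with compound, are challenged with thapsigargin to empty ER calcium stores; after 4 h, coelenterazine is added directly to the medium and luminescence is imaged.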

[18] = target: Cytochrome P450 2C9 (Homo sapiens) (UniProt P11712); experiment: qHTS Assay for Inhibitors and Substrates of Cytochrome P450 2C9 (AID 883); conditions: recombinant CYP2C9, luciferin-H luminescence, 60 min; series mostly up to 57.1 µM; note: potency is the fitted concentration of half-maximal effect; nearly all actives have a fitted effect of over 60% in size
Outline: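 Inhibition of CYP2C9 is scored as loss of luminescence, with 57uM sulphaphenazole defining 100% inhibition. Substrate Luciferin-H is used at 100uM, equal to its KM; enzyme at 10nM in 25mM KPO4, 60 min at 37C with NADPH regeneration.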

[19] = NFAT Signaling Pathway (AID 444; active = well fitted curve in either direction with a large enough effect, not every such curve was filed as active); conditions: Jurkat NFAT-bla M1, carbachol, beta-lactamase ratio, 5 h; at 7.69 µM (top of the series) unless noted
Outline: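 Read-out: CCF4 FRET ratio (460 nm/530 nm) after 1 h RT dye loading, used for %activity and AC50 from titration series. Cells: Jurkat NFAT-β-lactamase/M1 line, treated with compound plus 1 uM carbachol for 5 h, 37 °C.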

[20] = qHTS Assay for Identification of Small Molecule Agonists for Hypoxia Response Element Signaling Pathway (AID 914; active = well fitted activation curve with a large enough effect in the signal ratio, with a control signal flat, not every such curve was filed as active; the % refers to the signal ratio; note: potency is the fitted concentration of half-maximal effect); conditions: ME-180 (cervical carcinoma) HRE-bla reporter, beta-lactamase ratio, CoCl2, 17 h; activation: hits give high values
Outline: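 Cells were plated overnight, pin-dosed with compound in a titration series, co-stimulated with EC50 CoCl2 and incubated 17 hours at 37 degrees Celsius. CCF4 substrate was then loaded, and AC50 values came from the 460nm/530nm ratio.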

CN(C)c1ccc(-c2nc(NCCc3cnc[nH]3)c3ccccc3n2)cc1
inactive: activity change, negative = inhibition [2] 0.922% | activity, negative = inhibition [4] 15.6% | Potency [5] > 46 µM | Potency [6] > 46 µM | Potency [7] | Potency [8] | Potency [10] | Potency [15] | Potency [16] | outcome [17]
active: Potency [1] 6.71 µM | Potency [3] 0.631 µM | Potency [9] 2.51 µM | Potency [11] 7.94 µM | Potency [12] 1.58 µM | Potency [13] 28.2 µM | Potency [14] 22.4 µM

CNc1ncnc2ccc(-c3cccc(OC)c3)cc12
inactive: Potency [1] > 11.4 µM | activity change, negative = inhibition [2] -19.8% | activity, negative = inhibition [4] -20.2% | Potency [5] > 46 µM | Potency [6] > 46 µM | Potency [7] | Potency [8] | Potency [16] | outcome [17]
active: Potency [3] 0.501 µM | Potency [18] 0.501 µM | Potency [13] 0.501 µM | Potency [14] 0.501 µM | Potency [15] 0.282 µM

CN(C)c1ccc(-c2cncnc2N(C)Cc2ccco2)cc1
inactive: Potency [1] > 11.4 µM | activity change, negative = inhibition [2] -22.2% | activity change, negative = inhibition [19] -8.48% | activity, negative = inhibition [4] -5.82% | Potency [6] > 46 µM | Potency [10] | Potency [15] | Potency [16] | outcome [17]
active: Potency [3] 0.631 µM | Potency [9] 0.631 µM | Potency [12] 0.251 µM | Potency [13] 15.8 µM | Potency [14] 17.8 µM

O=c1c(-c2ccccc2)nc2cnc(N3CCOCC3)nc2n1Cc1cccs1
inactive: Potency [1] > 11.4 µM | activity change, negative = inhibition [2] 20.9% | activity change, negative = inhibition [19] 14.9% | Potency [5] > 9.22 µM | Potency [6] > 46 µM | Potency [7] | Potency [8] | Potency [13] | Potency [14] | Potency [15] | Potency [16] | outcome [17]
active: Potency [3] 2.51 µM

O=c1c(-c2ccc(Cl)cc2)nc2cnc(N3CCOCC3)nc2n1CCc1ccccc1
inactive: Potency [1] > 11.4 µM | Potency [5] > 9.22 µM | Potency [6] > 46 µM | Potency [7] | Potency [8] | Potency [9] | Potency [13] | Potency [14] | Potency [15] | Potency [16] | outcome [17]
active: activity change, negative = inhibition [2] 87.9% [activator] | Potency [3] 2 µM | activity change, negative = inhibition [19] 112% [activator] | Potency [10] 15.8 µM

Cn1c(=O)c(-c2ccc(F)cc2)nc2cnc(N3CCOCC3)nc21
inactive: Potency [1] > 11.4 µM | activity change, negative = inhibition [2] 14.8% | activity change, negative = inhibition [19] 24.2% | Potency [5] > 9.22 µM | Potency [6] > 46 µM | Potency [7] | Potency [8] | Potency [9] | Potency [13] | Potency [14] | Potency [15] | Potency [16] | outcome [17]
active: Potency [3] 2.51 µM | Potency [20] 2.51 µM
